From PubChem BioAssay (EPA / NIEHS)
Calls of active or inactive are those of the source. Rule for the calls: active = hit-call score of the fitted dose curve at least 0.9, where 1 is the maximum; inconclusive = response in the unintended direction; inactive = score below 0.9.

Test: CCTE_Deisenroth_H295R-HTRF_384WELL_CTOX: Cytotoxicity Assessment in CCTE's H295R-HTRF Assay, Deisenroth Lab (AID 2284380)
Procedure, shortened: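 H295R adrenocortical carcinoma cells plated 24 h, then exposed 48 h to nine-point series 0.001–100 uM final, triplicate, n=5. ATP measured by CellTiter-Glo 2.0 luminescence on same plates after medium collection; loss versus DMSO.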

SMILES | outcome
CC(C)(C)NC(=O)[C@H]1CC[C@H]2[C@@H]3CC[C@H]4NC(=O)C=C[C@]4(C)[C@H]3CC[C@]12C | inactive
N#Cc1ccc(C(c2ccc(C#N)cc2)n2cncn2)cc1 | inactive
C=C[C@@]1(C)CC(=O)[C@]2(O)[C@@]3(C)[C@@H](O)CCC(C)(C)[C@@H]3[C@H](O)[C@H](OC(C)=O)[C@@]2(C)O1 | inactive
